The values below come from PubChem BioAssay (EPA / NIEHS).

“And” between values parts separate entries of the source, which are not always exact repeats. Identical values can stand only once. Records with an inconclusive call do not appear. Some compounds were tested as several samples or in several runs, with calls that do not always agree. The source made the active and inactive calls. The calls were made as follows, unless noted: active = hit-call score of the fitted dose curve at least 0.9, where 1 is the maximum; inactive = score below 0.9.

Assay [1] concerns the target Bile acid receptor (Homo sapiens) (UniProt Q96RI1). Put plainly: ATG_FXR_TRANS: Attagene TRANS-FACTORIAL HepG2 Assay for Farnesoid X Receptor (FXR) (AID 2282979; active = hit-call score of the fitted dose curve at least 0.9, where 1 is the maximum;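 also: hits raise reporter mRNA above DMSO so AC50 marks FXR activation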). The following applies: HepG2 Attagene TRANS FXR-GAL4 reporter transcription. Put shortly:
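Transient transfection of HepG2 with multiplexed GAL4-UAS reporter units; exogenous FXR-GAL4 chimera. Dose 24 h → TriZol RNA → oligo(dT) RT → PCR, 6-FAM primer extension, HpaI cut → CE. Gain vs DMSO.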

Assay [2] concerns the target Oxysterols receptor LXR-alpha (Homo sapiens) (UniProt Q13133). The assay is described as follows: ATG_LXRa_TRANS: Attagene TRANS-FACTORIAL HepG2 Assay for human Liver X Receptor alpha (LXRa) (AID 2282980; active = hit-call score of the fitted dose curve at least 0.9, where 1 is the maximum). As to conditions: HepG2 Attagene TRANS reporter, LXRa transactivation. Put shortly: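 Transfect HepG2 with GAL4-UAS multiplex reporter constructs (TRANS format, chimeric receptor-GAL4); treat 24 h; extract RNA, reverse-transcribe, PCR-amplify, FAM-label, HpaI-digest; resolve fragments by capillary electrophoresis. Upward response vs DMSO.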

Assay [3] has as its target Oxysterols receptor LXR-beta (Homo sapiens) (UniProt P55055). The assay is described as follows: ATG_LXRb_TRANS: Attagene TRANS-FACTORIAL HepG2 Assay for human Liver X Receptor beta (LXRb) (AID 2282981; active = hit-call score of the fitted dose curve at least 0.9, where 1 is the maximum). The following applies: HepG2 Attagene TRANS GAL4-LXRb reporter, mRNA. Put shortly:
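Readout: fluorescent reporter mRNA fragments resolved by capillary electrophoresis after RT-PCR. System: transiently transfected human HepG2, exogenous LXRb-Gal4 chimera driving GAL4-UAS reporter, 24 h dosing. Activity fitted upward against DMSO baseline.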

Assay [4] deals with Hepatocyte nuclear factor 4-alpha (Homo sapiens) (UniProt P41235). Put plainly: ATG_HNF4a_TRANS: Attagene TRANS-FACTORIAL HepG2 Assay for human Hepatocyte Nuclear Factor 4 alpha (HNF4a) (AID 2282982; active = hit-call score of the fitted dose curve at least 0.9, where 1 is the maximum). The following applies: HepG2 HNF4a transactivation reporter, mRNA readout. Put shortly:
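Transient MRTU transfection of HepG2, 24 h dosing. Readout: reporter mRNA via RT-PCR + capillary electrophoresis, fluorescence; activity fit upward relative to DMSO control.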

Assay [5] in a line: ATG_M_06_TRANS: Attagene TRANS-FACTORIAL HepG2 Assay for M06 Transcription Factor (Internal Marker) (AID 2282983; active = hit-call score of the fitted dose curve at least 0.9, where 1 is the maximum;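 also: reporter transcript level by RT-PCR then capillary electrophoresis fluorescence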). The following applies: HepG2 Attagene TRANS M06 internal marker reporter. In short, it runs like this:
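Background control endpoint: reporter mRNA from transiently transfected HepG2 after 24 h dosing, detected by RT-PCR with capillary electrophoresis fluorescence. Analysed for gain versus DMSO.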

Assay [6] is described as follows: ATG_M_32_TRANS: Attagene TRANS-FACTORIAL HepG2 Assay for M32 Transcription Factor (Internal Marker) (AID 2282984; active = hit-call score of the fitted dose curve at least 0.9, where 1 is the maximum;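 also: transcript level of a background control reporter unit measured by RT-PCR and capillary electrophoresis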). The following applies: HepG2 Attagene TRANS M32 internal marker reporter. Put shortly:
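Read-out: fluorescent reporter cDNA fragments resolved by capillary electrophoresis after RT-PCR of total RNA. Transfected HepG2 cells were exposed to chemical for 24 h. Activity scored in the positive direction relative to DMSO.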

For assay [7], the target named is Nuclear receptor subfamily 4 group A member 2 (Homo sapiens) (UniProt P43354). The assay is described as follows: ATG_NURR1_TRANS: Attagene TRANS-FACTORIAL HepG2 Assay for human Nuclear Receptor Related Protein 1 (NURR1) (AID 2282985; active = hit-call score of the fitted dose curve at least 0.9, where 1 is the maximum). The following applies: HepG2 Attagene TRANS reporter, mRNA readout. Put shortly:
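Read-out: reporter mRNA induction by RT-PCR plus capillary electrophoresis with fluorescence detection, after 24 h dosing of transfected HepG2 cells. Exogenous NR-Gal4 chimera activity drives GAL4-UAS reporter; activity fitted upward versus DMSO.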

In assay [8] the target is Transcriptional activator Myb (Homo sapiens) (UniProt P10242). Put plainly: ATG_Myb_CIS: Attagene CIS-FACTORIAL HepG2 Assay for human Myeloblastosis (Myb) Proto-Oncogene Transcription Factor (AID 2282986). As to conditions: HepG2 Attagene CIS-FACTORIAL Myb reporter transcription; actives raise or lower the signal. In short, it runs like this: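 Using HepG2 liver cells bearing transiently transfected cis-promoter reporter constructs, the assay measures induction or loss of reporter mRNA after 24 hours of dosing. Detection used fluorescently labeled RT-PCR products separated by capillary electrophoresis.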
Chain of Transcriptional activator Myb (Homo sapiens) (P10242 whole entry, looked up): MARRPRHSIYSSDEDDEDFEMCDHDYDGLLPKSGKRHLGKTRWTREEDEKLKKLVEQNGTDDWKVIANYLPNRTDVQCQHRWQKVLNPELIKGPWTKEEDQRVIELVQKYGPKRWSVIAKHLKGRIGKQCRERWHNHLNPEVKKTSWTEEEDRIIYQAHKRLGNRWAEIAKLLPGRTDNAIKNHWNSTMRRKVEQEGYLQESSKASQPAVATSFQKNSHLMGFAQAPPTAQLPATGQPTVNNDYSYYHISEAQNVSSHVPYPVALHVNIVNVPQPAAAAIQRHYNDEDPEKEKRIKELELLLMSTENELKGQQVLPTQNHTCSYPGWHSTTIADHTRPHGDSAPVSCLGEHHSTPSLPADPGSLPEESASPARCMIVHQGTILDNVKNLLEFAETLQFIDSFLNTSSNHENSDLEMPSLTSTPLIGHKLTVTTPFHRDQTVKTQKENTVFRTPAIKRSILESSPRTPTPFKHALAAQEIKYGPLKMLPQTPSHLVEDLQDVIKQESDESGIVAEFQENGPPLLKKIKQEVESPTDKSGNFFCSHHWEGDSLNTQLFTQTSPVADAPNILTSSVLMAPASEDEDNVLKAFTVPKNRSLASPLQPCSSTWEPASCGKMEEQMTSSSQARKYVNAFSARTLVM

Assay [9] concerns the target Nuclear respiratory factor 1 (Homo sapiens) (UniProt Q16656). The assay is described as follows: ATG_NRF1_CIS: Attagene CIS-FACTORIAL HepG2 Assay for human Nuclear Respiratory Factor 1 (NRF1) Orphan Gene (AID 2282987). The following applies: HepG2 NRF1 cis-element reporter, Attagene multiplex; actives raise or lower the signal. In short, it runs like this:
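Reporter mRNA induction or loss in HepG2 cells after 24 h dosing; cis-regulated reporter constructs report endogenous transcription-factor activity. Quantified by RT-PCR/capillary electrophoresis fluorescence, DMSO-referenced.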

A short description of assay [10]: ATG_NFI_CIS: Attagene CIS-FACTORIAL HepG2 Assay for human Nuclear Factor I (NFI) (AID 2282989). As to conditions: HepG2 cis-regulatory reporter, NFI response element transcription; actives raise or lower the signal. Put shortly:
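Cells: human liver HepG2, transiently transfected with promoter-regulated reporter transcription units. Exposure 24 h. Detection: fluorescent RT-PCR products separated by capillary electrophoresis, normalised to DMSO negative control.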

Assay [11] concerns the target Myc proto-oncogene protein (Homo sapiens) (UniProt P01106). Put plainly: ATG_Myc_CIS: Attagene CIS-FACTORIAL HepG2 Assay for human Myelocytomatosis (Myc) Proto-Oncogene Transcription Factor (AID 2282990). The following applies: HepG2, Attagene cis-reporter transcription factor activity; actives raise or lower the signal. Put shortly:
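Read-out: fluorescent reporter mRNA fragments resolved by capillary electrophoresis after RT-PCR. Human HepG2 liver cells carried transfected cis-element reporter units and were dosed for 24 h. Gain or loss of signal fitted relative to DMSO baseline.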

Assay [12] can be described thus: ATG_NRF2_ARE_CIS: Attagene CIS-FACTORIAL HepG2 Assay for human Nuclear Factor Erythroid 2 Related Factor 2 (NFR2) response to Antioxidant Response Elements (ARE) (AID 2282992).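 As to AC50: reporter mRNA level measured by RT-PCR and capillary electrophoresis fluorescence.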 The following applies: HepG2 Attagene ARE/NRF2 reporter, transcription factor activity; actives raise or lower the signal. In short, it runs like this:
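Fluorescence intensity of reporter-specific cDNA fragments, separated by capillary electrophoresis, reflects mRNA induction in transfected HepG2 cells at 24 h. Activity is fitted bidirectionally, DMSO serving as baseline.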

A short description of assay [13]: ATG_Oct_MLP_CIS: Attagene CIS-FACTORIAL HepG2 Assay for human Octamer-Binding Transcription Factor (Oct) (AID 2282993). As to conditions: HepG2 Attagene cis-factorial Oct reporter, mRNA; actives raise or lower the signal. Put shortly:
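HepG2, transient MRTU transfection, cis promoter elements; 24 h dosing; RT-PCR/CE fluorescence read-out of reporter mRNA; fit both directions vs DMSO.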

Assay [14] concerns the target Cellular tumor antigen p53 (Homo sapiens) (UniProt P04637). Put plainly: ATG_p53_CIS: Attagene CIS-FACTORIAL HepG2 Assay for human p53 Transcription Factor (AID 2282994). The following applies: HepG2 p53 cis-element reporter, Attagene mRNA; actives raise or lower the signal. Put shortly: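 Transiently transfected HepG2 (multiple cis reporter transcription units); exposure 24 h; reporter RNA via RT-PCR, 6-FAM extension, 2 h HpaI digest at 37 C, CE detection; DMSO baseline.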

The nature of assay [15]: BSK_3C_TissueFactor: BioMAP Diversity Plus: 3C Assay for Tissue Factor Biomarker Activity (AID 2282997). The following applies: BioMAP 3C HUVEC, tissue factor biomarker readout; actives raise or lower the signal. Put shortly: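 After a 24 h chemical exposure of primary human umbilical vein endothelial cells, Tissue Factor levels were quantified by ELISA.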
Assay [16] can be described thus: BSK_3C_uPAR: BioMAP Diversity Plus: 3C Assay for Urokinase-type plasminogen activator receptor (uPAR) Biomarker Activity (AID 2282998). The following applies: BioMAP 3C HUVEC, uPAR biomarker ELISA; actives raise or lower the signal. In short, it runs like this:
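A multiplexed primary-cell system built on human umbilical vein endothelium was used, with chemical present for 24 h before reading. Cell-surface uPAR was detected by ELISA; signal change in either direction counted against DMSO.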
(An ELISA detects its analyte on a solid surface through an enzyme-linked reagent.)

Assay [17] has as its target Estrogen-related receptor gamma (Homo sapiens) (UniProt P62508). The assay is described as follows: ATG_ERRg_TRANS: Attagene TRANS-FACTORIAL HepG2 Assay for human Estrogen-Related Receptor gamma (ERRg) (AID 2282977; active = hit-call score of the fitted dose curve at least 0.9, where 1 is the maximum;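 also: hits increase reporter signal over DMSO so potencies reflect activators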). The following applies: HepG2 Attagene TRANS reporter, ERRg transactivation. In short, it runs like this: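 Readout: fluorescent reporter-mRNA fragments resolved by capillary electrophoresis after RT-PCR and HpaI cut. Cells: transiently transfected HepG2 carrying GAL4-UAS reporters driven by exogenous NR-Gal4 chimeras, dosed 24 h. Activity fitted upward relative to DMSO baseline.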

Assay [18] is described as follows: BSK_4H_Eotaxin3: BioMAP Diversity Plus: 4H Assay for Eotaxin 3 Biomarker Activity (AID 2283000).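 Also: CCL26 protein level quantified by ELISA in parallel with SRB cytotoxicity check.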 The following applies: primary human endothelial cells (HUVEC); actives raise or lower the signal. Put shortly:
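Chemicals were added to human umbilical vein endothelium cultures, and Eotaxin-3 was quantified by ELISA at 24 h. Values were derived by bidirectional fitting with DMSO serving as negative control and activity baseline.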

Assay [19] can be described thus: ATG_NF_kB_CIS: Attagene CIS-FACTORIAL HepG2 Assay for human Nuclear Factor Kappa B (NF-kB) (AID 2282991). The following applies: HepG2 Attagene cis-factorial NF-kB reporter mRNA; actives raise or lower the signal. In short, it runs like this: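 DMSO served as negative control and baseline for bidirectional curve fitting. Transiently transfected HepG2 cells were dosed for 24 h, then reporter transcripts were measured by RT-PCR with capillary electrophoresis detection.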

Assay [20] is described as follows: BSK_3C_VCAM1: BioMAP Diversity Plus: 3C Assay for Vascular cell adhesion molecule 1 (VCAM1) Biomarker Activity (AID 2282999). As to conditions: BioMAP 3C HUVEC, VCAM1 ELISA, cytokine-stimulated; actives raise or lower the signal. Put shortly: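 HUVEC primary cells, 24 h compound exposure; VCAM-1 by ELISA; gain/loss of signal fitted bidirectionally vs DMSO baseline.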

Chain of Cellular tumor antigen p53 (Homo sapiens) (P04637 whole entry, looked up): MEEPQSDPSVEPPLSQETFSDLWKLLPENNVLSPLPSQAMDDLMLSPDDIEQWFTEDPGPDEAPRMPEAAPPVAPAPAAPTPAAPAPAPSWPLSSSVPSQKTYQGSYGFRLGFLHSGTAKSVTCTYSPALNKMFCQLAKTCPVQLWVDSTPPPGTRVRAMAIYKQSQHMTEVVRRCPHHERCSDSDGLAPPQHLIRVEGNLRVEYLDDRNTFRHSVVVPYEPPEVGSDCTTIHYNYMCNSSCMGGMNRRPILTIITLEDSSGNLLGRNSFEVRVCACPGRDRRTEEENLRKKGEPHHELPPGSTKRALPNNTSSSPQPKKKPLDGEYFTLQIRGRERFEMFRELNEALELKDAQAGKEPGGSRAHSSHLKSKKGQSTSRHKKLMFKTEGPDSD
Chain of Oxysterols receptor LXR-beta (Homo sapiens) (P55055 whole entry, looked up, the tested form may be a part): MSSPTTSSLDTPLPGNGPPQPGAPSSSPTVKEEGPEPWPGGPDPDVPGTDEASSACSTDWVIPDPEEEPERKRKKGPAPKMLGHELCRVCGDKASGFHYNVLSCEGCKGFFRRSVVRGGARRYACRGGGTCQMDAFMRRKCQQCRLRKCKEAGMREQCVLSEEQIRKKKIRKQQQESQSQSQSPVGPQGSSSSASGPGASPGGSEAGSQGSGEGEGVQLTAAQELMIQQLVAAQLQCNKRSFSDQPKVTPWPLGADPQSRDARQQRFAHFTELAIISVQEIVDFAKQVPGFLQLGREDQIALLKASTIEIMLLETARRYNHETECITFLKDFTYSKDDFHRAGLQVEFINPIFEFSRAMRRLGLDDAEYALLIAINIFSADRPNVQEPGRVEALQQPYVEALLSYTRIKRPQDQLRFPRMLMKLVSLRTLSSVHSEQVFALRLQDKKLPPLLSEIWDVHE
Chain of Nuclear receptor subfamily 4 group A member 2 (Homo sapiens) (P43354 whole entry, looked up, the tested form may be a part): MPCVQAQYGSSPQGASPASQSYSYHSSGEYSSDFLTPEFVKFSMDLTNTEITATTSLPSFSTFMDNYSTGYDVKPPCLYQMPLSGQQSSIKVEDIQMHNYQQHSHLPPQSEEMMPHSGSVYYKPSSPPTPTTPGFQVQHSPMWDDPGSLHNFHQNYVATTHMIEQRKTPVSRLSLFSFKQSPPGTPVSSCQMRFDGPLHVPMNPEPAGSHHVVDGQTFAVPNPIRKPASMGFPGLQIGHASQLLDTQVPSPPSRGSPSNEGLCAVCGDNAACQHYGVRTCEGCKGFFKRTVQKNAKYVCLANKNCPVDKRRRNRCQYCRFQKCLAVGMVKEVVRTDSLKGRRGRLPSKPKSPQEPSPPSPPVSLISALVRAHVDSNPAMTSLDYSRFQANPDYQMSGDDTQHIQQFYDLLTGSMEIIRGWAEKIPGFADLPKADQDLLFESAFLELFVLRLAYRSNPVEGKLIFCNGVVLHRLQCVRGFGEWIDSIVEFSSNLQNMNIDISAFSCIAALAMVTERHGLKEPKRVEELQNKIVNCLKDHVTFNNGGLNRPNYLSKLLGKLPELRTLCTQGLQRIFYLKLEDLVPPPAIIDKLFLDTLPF
Chain of Myc proto-oncogene protein (Homo sapiens) (P01106 whole entry, looked up, the tested form may be a part): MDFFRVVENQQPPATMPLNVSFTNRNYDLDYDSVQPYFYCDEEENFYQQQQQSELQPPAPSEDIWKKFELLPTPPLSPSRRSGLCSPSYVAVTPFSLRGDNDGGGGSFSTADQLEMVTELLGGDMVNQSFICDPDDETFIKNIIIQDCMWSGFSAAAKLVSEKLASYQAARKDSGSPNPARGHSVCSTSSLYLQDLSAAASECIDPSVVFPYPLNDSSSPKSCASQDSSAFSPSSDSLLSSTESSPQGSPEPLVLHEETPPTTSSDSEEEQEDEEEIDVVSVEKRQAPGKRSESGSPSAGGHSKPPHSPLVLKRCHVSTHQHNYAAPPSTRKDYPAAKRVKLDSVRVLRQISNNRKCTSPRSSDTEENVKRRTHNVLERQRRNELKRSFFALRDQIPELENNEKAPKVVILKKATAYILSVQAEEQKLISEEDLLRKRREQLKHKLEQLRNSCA
Chain of Nuclear respiratory factor 1 (Homo sapiens) (Q16656 whole entry, looked up): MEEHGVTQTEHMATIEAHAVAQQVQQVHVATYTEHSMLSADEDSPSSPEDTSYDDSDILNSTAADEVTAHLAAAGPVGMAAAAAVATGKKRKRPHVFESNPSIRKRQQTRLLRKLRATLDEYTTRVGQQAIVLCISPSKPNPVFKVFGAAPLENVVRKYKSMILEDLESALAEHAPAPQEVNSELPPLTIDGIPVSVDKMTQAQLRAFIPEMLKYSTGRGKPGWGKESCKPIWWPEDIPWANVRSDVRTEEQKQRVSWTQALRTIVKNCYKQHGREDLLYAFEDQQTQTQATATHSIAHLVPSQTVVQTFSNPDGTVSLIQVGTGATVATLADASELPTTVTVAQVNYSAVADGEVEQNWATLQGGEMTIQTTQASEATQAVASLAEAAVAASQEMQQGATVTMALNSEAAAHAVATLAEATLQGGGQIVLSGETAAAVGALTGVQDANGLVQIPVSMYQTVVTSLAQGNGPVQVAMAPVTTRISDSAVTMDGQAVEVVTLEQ
Chain of Bile acid receptor (Homo sapiens) (Q96RI1 whole entry, looked up, the tested form may be a part): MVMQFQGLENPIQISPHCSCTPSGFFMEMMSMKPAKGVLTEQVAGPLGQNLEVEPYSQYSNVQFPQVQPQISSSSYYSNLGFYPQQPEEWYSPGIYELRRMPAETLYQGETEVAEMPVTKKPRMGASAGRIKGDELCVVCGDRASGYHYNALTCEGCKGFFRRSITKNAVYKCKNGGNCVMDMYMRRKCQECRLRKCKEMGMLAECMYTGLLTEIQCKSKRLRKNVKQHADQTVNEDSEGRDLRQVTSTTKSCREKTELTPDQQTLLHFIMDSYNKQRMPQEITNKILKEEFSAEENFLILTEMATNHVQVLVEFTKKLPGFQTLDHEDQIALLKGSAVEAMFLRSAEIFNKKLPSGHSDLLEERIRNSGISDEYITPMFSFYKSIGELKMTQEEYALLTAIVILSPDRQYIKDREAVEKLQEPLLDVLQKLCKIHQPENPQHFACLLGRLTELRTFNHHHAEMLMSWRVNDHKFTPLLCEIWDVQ
Chain of Estrogen-related receptor gamma (Homo sapiens) (P62508 whole entry, looked up, the tested form may be a part): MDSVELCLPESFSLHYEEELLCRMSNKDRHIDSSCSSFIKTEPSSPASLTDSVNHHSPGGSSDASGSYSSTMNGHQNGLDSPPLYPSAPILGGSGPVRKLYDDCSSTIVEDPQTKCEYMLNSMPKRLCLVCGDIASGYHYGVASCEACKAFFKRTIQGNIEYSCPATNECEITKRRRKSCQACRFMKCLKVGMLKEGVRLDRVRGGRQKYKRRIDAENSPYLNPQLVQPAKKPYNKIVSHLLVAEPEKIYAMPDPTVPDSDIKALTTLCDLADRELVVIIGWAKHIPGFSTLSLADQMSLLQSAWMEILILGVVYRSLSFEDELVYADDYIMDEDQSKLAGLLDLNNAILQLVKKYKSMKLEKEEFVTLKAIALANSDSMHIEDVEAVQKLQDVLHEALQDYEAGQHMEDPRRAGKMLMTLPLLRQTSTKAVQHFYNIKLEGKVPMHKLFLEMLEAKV
Chain of Hepatocyte nuclear factor 4-alpha (Homo sapiens) (P41235 whole entry, looked up): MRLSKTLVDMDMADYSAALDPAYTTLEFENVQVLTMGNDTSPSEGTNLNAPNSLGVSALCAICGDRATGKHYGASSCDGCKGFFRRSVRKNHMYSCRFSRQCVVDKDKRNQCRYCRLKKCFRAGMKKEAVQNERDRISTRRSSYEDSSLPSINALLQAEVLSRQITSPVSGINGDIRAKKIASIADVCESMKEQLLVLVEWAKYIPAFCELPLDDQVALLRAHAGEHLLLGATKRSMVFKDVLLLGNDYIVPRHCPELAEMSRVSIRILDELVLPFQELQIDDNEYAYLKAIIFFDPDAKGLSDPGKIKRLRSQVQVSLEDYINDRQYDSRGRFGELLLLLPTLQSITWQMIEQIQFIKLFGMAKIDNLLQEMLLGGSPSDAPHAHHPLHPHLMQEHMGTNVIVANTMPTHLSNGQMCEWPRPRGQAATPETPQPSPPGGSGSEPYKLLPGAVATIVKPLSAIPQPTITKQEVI
Chain of Oxysterols receptor LXR-alpha (Homo sapiens) (Q13133 whole entry, looked up, the tested form may be a part): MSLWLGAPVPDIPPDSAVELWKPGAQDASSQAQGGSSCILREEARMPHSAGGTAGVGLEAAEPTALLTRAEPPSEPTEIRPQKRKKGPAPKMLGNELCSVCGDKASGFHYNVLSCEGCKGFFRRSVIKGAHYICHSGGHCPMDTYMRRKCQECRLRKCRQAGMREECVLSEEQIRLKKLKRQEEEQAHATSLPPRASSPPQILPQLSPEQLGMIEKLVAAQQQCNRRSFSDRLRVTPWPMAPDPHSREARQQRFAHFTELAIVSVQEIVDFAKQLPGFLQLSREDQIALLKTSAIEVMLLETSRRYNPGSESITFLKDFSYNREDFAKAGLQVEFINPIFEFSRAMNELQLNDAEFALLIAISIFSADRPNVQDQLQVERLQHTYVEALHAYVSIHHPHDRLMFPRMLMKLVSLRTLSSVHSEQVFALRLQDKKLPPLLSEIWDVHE

A word on the AC50: it is the midpoint of the concentration-response curve, whichever way the signal moves. On to `O=C(O)C(F)(F)C(F)(F)C(F)(F)C(F)(F)C(F)(F)C(F)(F)C(F)(F)C(F)(F)F`, for which the AC50 in [1] is 151 µM (active) and 219 µM (active); in [7] it was 38.9 µM (active) and 39.4 µM (active); in assay [12], 50.9 µM (active) and 35.5 µM (active) and 13 µM (active); in [13] it was 50 µM (active); in [14], 217 µM (active); in [15] it was 30 µM (active) and 46 µM (active). In addition, the concentration at half-maximal activity (AC50) in [16] was 25 µM (active) and 51.6 µM (active). Moreover, the result in assay [1], in [2], in [3], in assay [4], in assay [5] and in assay [6] was inactive. Also, the outcome in assay [8], in assay [9], in [10], in [11], in assay [13] and in assay [14] was inactive. For the same molecule, the outcome in [15] and in assay [16] was inactive.

Regarding `Oc1ccc(Cl)cc1Cl`, the molecule was classed as inactive in [17], in assay [1], in assay [2], in [3], in assay [4] and in assay [5]. In addition, the call in assay [6], in [7], in assay [8], in assay [9], in assay [10] and in assay [11] was inactive. The result in assay [13], in assay [14], in [15], in assay [16] and in assay [18] was inactive. In addition, the half-maximal activity concentration (AC50) in assay [12] is 36.3 µM (active).

As to `C=CC(N)=O`, the result in [17], in [2], in assay [3], in [4], in [5] and in assay [6] was inactive. Besides, the call in assay [7], in [8], in assay [9], in [10], in assay [11] and in assay [19] was inactive. In addition, the outcome in assay [14], in assay [15], in [16] and in assay [18] was inactive. The AC50 in [12] is 66.5 µM (active); in assay [13] it was 172 µM (active).

In the case of `O=S(=O)(O)C(F)(F)C(F)(F)C(F)(F)C(F)(F)F`, the result in [17], in assay [2], in assay [3], in assay [4], in assay [5] and in assay [6] was inactive. In addition, the call in assay [7], in [8], in [9], in [10], in [11] and in assay [19] was inactive. The molecule was called inactive in [12], in assay [13], in [14], in [15], in assay [16] and in assay [18].

Consider `Cc1cccc(C)c1N`, for which the outcome in assay [1], in [4], in assay [5], in assay [8], in assay [9] and in assay [10] was inactive. Besides, the call in [11], in assay [19], in [12], in assay [13], in [14] and in assay [15] was inactive. Moreover, the outcome in [16] was inactive.

With `COc1ccc(O)c(C(C)(C)C)c1`, the molecule was classed as inactive in assay [1], in [5], in assay [6], in assay [9], in assay [10] and in assay [11]. For the same molecule, the molecule was classed as inactive in assay [14], in assay [15], in [16] and in assay [20]. For the same molecule, the half-maximal activity concentration (AC50) is 39 µM (active) in [12] and 143 µM (active) in [13].
